# Experimental data: the supplement of paper PMC10077471
# In all, about 1,900 compounds were measured (“excess over highest single agent (ExcessHSA) synergy score, 6x6 matrix”: median about -83, lowest 2% from about -370 on). The sample as a whole holds a higher share of the lowest values than the screen did.
# System: NCI-H446
# Experiment: excess over highest single agent (ExcessHSA) synergy score, 6x6 matrix; higher = less synergy (more negative = stronger synergy)
# Conditions: 72 h; CellTiter-Glo viability
row,SMILES,excess over highest single agent
1,CC1(C)CC(=O)c2c(C(F)(F)F)nn(-c3ccc(C(N)=O)c(N[C@H]4CC[C@H](OC(=O)CN)CC4)c3)c2C1 + Cc1sc2c(c1C)C(c1ccc(Cl)cc1)=N[C@@H](CC(=O)OC(C)(C)C)c1nnc(C)n1-2 [NCGC00250412-19],-482
2,Cc1c(NC(=O)c2ccc(C(C)(C)C)cc2)cccc1-c1cn(C)c(=O)c(Nc2ccc(C(=O)N3CCOCC3)cc2)n1 + Cc1sc2c(c1C)C(c1ccc(Cl)cc1)=N[C@@H](CC(=O)OC(C)(C)C)c1nnc(C)n1-2 [NCGC00250412-19],-90.9
3,FC(F)(F)c1ccc(Nc2nc3ccc(Oc4ccnc(-c5ncc(C(F)(F)F)[nH]5)c4)cc3[nH]2)cc1 + Cc1sc2c(c1C)C(c1ccc(Cl)cc1)=N[C@@H](CC(=O)OC(C)(C)C)c1nnc(C)n1-2 [NCGC00250412-19],-7.92
4,Cc1cc(SCc2sc(-c3ccc(C(F)(F)F)cc3)nc2C)ccc1OCC(=O)O + Cc1sc2c(c1C)C(c1ccc(Cl)cc1)=N[C@@H](CC(=O)OC(C)(C)C)c1nnc(C)n1-2 [NCGC00250412-19],-98.3
5,Nc1ccn([C@@H]2O[C@H](CO)[C@@H](O)[C@H]2O)c(=O)n1 + Cc1sc2c(c1C)C(c1ccc(Cl)cc1)=N[C@@H](CC(=O)OC(C)(C)C)c1nnc(C)n1-2 [NCGC00250412-19],-268
6,Nc1ccn([C@@H]2O[C@H](CO)[C@@H](O)[C@@H]2O)c(=O)n1 + Cc1sc2c(c1C)C(c1ccc(Cl)cc1)=N[C@@H](CC(=O)OC(C)(C)C)c1nnc(C)n1-2 [NCGC00250412-19],-107
7,COC[C@H](NC(=O)c1cnc(C)s1)C(=O)N[C@@H](COC)C(=O)N[C@@H](Cc1ccccc1)C(=O)[C@@]1(C)CO1 + Cc1sc2c(c1C)C(c1ccc(Cl)cc1)=N[C@@H](CC(=O)OC(C)(C)C)c1nnc(C)n1-2 [NCGC00250412-19],-227
8,NS(=O)(=O)OC[C@@H]1C[C@@H](n2ccc3c(N[C@H]4CCc5ccccc54)ncnc32)C[C@@H]1O + Cc1sc2c(c1C)C(c1ccc(Cl)cc1)=N[C@@H](CC(=O)OC(C)(C)C)c1nnc(C)n1-2 [NCGC00250412-19],-544
9,Cc1cc(OCCCS(C)(=O)=O)cc(C)c1-c1cccc(COc2ccc3c(c2)OC[C@H]3CC(=O)O)c1 + Cc1sc2c(c1C)C(c1ccc(Cl)cc1)=N[C@@H](CC(=O)OC(C)(C)C)c1nnc(C)n1-2 [NCGC00250412-19],-123
10,O=c1c(-c2ccc(O)cc2)coc2cc(O[C@@H]3O[C@H](CO)[C@@H](O)[C@H](O)[C@H]3O)ccc12 + Cc1sc2c(c1C)C(c1ccc(Cl)cc1)=N[C@@H](CC(=O)OC(C)(C)C)c1nnc(C)n1-2 [NCGC00250412-19],-180
11,CC1(C)CC(=O)c2c(C(F)(F)F)nn(-c3ccc(C(N)=O)c(N[C@H]4CC[C@H](O)CC4)c3)c2C1 + Cc1sc2c(c1C)C(c1ccc(Cl)cc1)=N[C@@H](CC(=O)OC(C)(C)C)c1nnc(C)n1-2 [NCGC00250412-19],-379
12,CC(C)C[C@H](NC(=O)[C@H](CCc1ccccc1)NC(=O)CN1CCOCC1)C(=O)N[C@@H](Cc1ccccc1)C(=O)N[C@@H](CC(C)C)C(=O)[C@@]1(C)CO1 + Cc1sc2c(c1C)C(c1ccc(Cl)cc1)=N[C@@H](CC(=O)OC(C)(C)C)c1nnc(C)n1-2 [NCGC00250412-19],-521
13,Oc1ccc2ccccc2c1SSc1c(O)ccc2ccccc12 + Cc1sc2c(c1C)C(c1ccc(Cl)cc1)=N[C@@H](CC(=O)OC(C)(C)C)c1nnc(C)n1-2 [NCGC00250412-19],56.9
14,NC1(Cc2ccc(Cl)cc2)CCN(c2ncnc3[nH]ccc23)CC1 + Cc1sc2c(c1C)C(c1ccc(Cl)cc1)=N[C@@H](CC(=O)OC(C)(C)C)c1nnc(C)n1-2 [NCGC00250412-19],-66
15,O=C(CC12CC3CC(CC(C3)C1)C2)Nc1cccc2nc(NCCNCCO)ccc12 + Cc1sc2c(c1C)C(c1ccc(Cl)cc1)=N[C@@H](CC(=O)OC(C)(C)C)c1nnc(C)n1-2 [NCGC00250412-19],-112
16,CC(=O)N1CCN(c2ccc(OCc3nn(C)c(C)c3-c3cccc4c(CCCOc5cccc6ccccc56)c(C(=O)O)n(Cc5cccnc5)c34)cc2)CC1 + Cc1sc2c(c1C)C(c1ccc(Cl)cc1)=N[C@@H](CC(=O)OC(C)(C)C)c1nnc(C)n1-2 [NCGC00250412-19],97.8
17,c1ccc2c(CCNc3ccc(Nc4ccncc4)cc3)c[nH]c2c1 + Cc1sc2c(c1C)C(c1ccc(Cl)cc1)=N[C@@H](CC(=O)OC(C)(C)C)c1nnc(C)n1-2 [NCGC00250412-19],-76.1
18,CC(=O)O/N=C1/C(c2c(O)[nH]c3cc(Br)ccc23)=Nc2ccccc21 + Cc1sc2c(c1C)C(c1ccc(Cl)cc1)=N[C@@H](CC(=O)OC(C)(C)C)c1nnc(C)n1-2 [NCGC00250412-19],54.4
19,Cc1nnc(C(C)C)n1[C@H]1C[C@H]2CC[C@@H](C1)N2CC[C@H](NC(=O)C1CCC(F)(F)CC1)c1ccccc1 + Cc1sc2c(c1C)C(c1ccc(Cl)cc1)=N[C@@H](CC(=O)OC(C)(C)C)c1nnc(C)n1-2 [NCGC00250412-19],-88.4
20,COc1cccc2c1CCCC2CCCN1CCN(C2CCCCC2)CC1 (stereo not given) + Cc1sc2c(c1C)C(c1ccc(Cl)cc1)=N[C@@H](CC(=O)OC(C)(C)C)c1nnc(C)n1-2 [NCGC00250412-19],-180
21,O=C1NC(=O)C(c2cnc3ccccn23)=C1c1cn2c3c(cccc13)CN(C(=O)N1CCOCC1)CC2 + Cc1sc2c(c1C)C(c1ccc(Cl)cc1)=N[C@@H](CC(=O)OC(C)(C)C)c1nnc(C)n1-2 [NCGC00250412-19],-24.9
22,COc1ccccc1[C@H](c1cccc2ccccc12)[C@@](C)(C#N)C(=O)N1CCC(c2cccc(C(F)(F)F)c2)CC1 + Cc1sc2c(c1C)C(c1ccc(Cl)cc1)=N[C@@H](CC(=O)OC(C)(C)C)c1nnc(C)n1-2 [NCGC00250412-19],-352
23,CC(C)C[C@H](NC(=O)[C@@H](O)[C@H](N)Cc1ccccc1)C(=O)O + Cc1sc2c(c1C)C(c1ccc(Cl)cc1)=N[C@@H](CC(=O)OC(C)(C)C)c1nnc(C)n1-2 [NCGC00250412-19],-74.5
24,COc1cc(CCc2cc(NC(=O)c3ccc(N4CC(C)NC(C)C4)cc3)n[nH]2)cc(OC)c1 (stereo not given) + Cc1sc2c(c1C)C(c1ccc(Cl)cc1)=N[C@@H](CC(=O)OC(C)(C)C)c1nnc(C)n1-2 [NCGC00250412-19],-88.8
25,Nc1ccn([C@@H]2O[C@H](CO)[C@@H](O)C2(F)F)c(=O)n1 + Cc1sc2c(c1C)C(c1ccc(Cl)cc1)=N[C@@H](CC(=O)OC(C)(C)C)c1nnc(C)n1-2 [NCGC00250412-19],-379
